From PubChem BioAssay (NCATS) come the findings set out here.

Molecules are shown by their SMILES. Results filed as inconclusive are left out. Calls of active or inactive are those of the source. Unless noted, the call rests on the fitted dose curve; in most records, active means well fitted curve in the direction sought with a large enough effect; inconclusive means small, poorly fitted or top-dose-only effect, or another doubt; inactive means no such curve, though single readings can be large; an effect the other way counts as inactive or inconclusive.

Assay [1] is described as follows: qHTS for Inhibitors of Cell Surface uPA Generation: Validation Assay (AID 493164).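 Further: RAW 264.7 macrophage cells exposed to compound for 18 h; 0% is about no effect.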 In a few lines: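 Compounds are titrated over seven points (2.45 nM–38.3 uM final) onto pre-plated RAW 264.7 cells and incubated for 18 h. Retained intracellular ATP, measured with ATP-Lite, indicates blocked lethal factor entry.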
Assay [2] deals with Galactokinase (Homo sapiens) (UniProt P51570). Description: qHTS Validation Assay for Inhibitors of Human Galactokinase (GALK) (AID 493189). Further: 0% is about no effect. Summed up: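 Inhibition was measured as remaining ATP, detected by luciferase luminescence after a 1 h room-temperature reaction. Final conditions: 5 nM GALK, 100 uM galactose, 35 uM ATP, pH 8.0 HEPES buffer.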
Assay [3] can be described thus: Validation screen for small molecules that induce DNA re-replication in SW480 colon adenocarcinoma cells (AID 504364). Further: 0% is about no effect. In a few lines: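 Read-out: total Hoechst intensity of nuclei by fluorescence scanning imager; hits raise the fraction of nuclei with elevated DNA content. Cells received compound for 48 hr at 37 C before a 40 min stain.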
In assay [4] the target is Peptidyl-prolyl cis-trans isomerase NIMA-interacting 1 (Homo sapiens) (UniProt Q13526). The assay can be described thus: qHTS Validation Assay to Find Inhibitors of Pin1 (AID 504536; active means well fitted inhibition curve with a large enough effect in the polarisation, with a control signal flat, not every such curve was filed as active; the % refers to the polarisation;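 further: 0% = full Pin1 enzyme wells and -100% = no-enzyme wells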). Summed up:
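Fluorescence polarization competition: compounds (titration) displace HiFluor-488-labeled Pin1-1b peptide from Pin1 (0.3 uM final) in pH 7.5 HEPES buffer with DTT, 10 min at room temperature; %Activity normalized to no-enzyme wells, curves fitted.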

In assay [5] the target is Phosphoglycerate kinase, glycosomal (Trypanosoma brucei brucei) (UniProt P07378). The assay can be described thus: qHTS Validation Assay to Find Inhibitors of Phosphoglycerate Kinase (AID 504547).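 Further: control wells lack PGK and mark full inhibition.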 Summed up: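 Luminescence end-point (Kinase-Glo Plus, 10 min) after a 60 min room-temperature coupled reaction. GAPDH at 100nM final supplies 1,3-BPG to PGK. Buffer: 100mM TEA pH 7.6, 5mM MgCl2, 0.01% Tween-20. Wells lacking PGK served as controls.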

Assay [6] has as its target phosphoglycerate mutase (Leishmania major) (UniProt Q4Q090). Description: qHTS Validation Assay to Find Inhibitors of Phosphoglycerate Mutase (AID 504548). Further: series mostly up to about 58 µM; on the % scale 0 is the no-effect control and ±100 the full control effect. In a few lines:
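Lm PGAM at 1.25 nM final with substrate in 100 mM TEA pH 7.6, 5 mM MgCl2, 0.01% Tween-20; 45 min at room temperature. Kinase-GloPlus added, 10 min, end-point luminescence read.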

Assay [7] in a line: qHTS for Inhibitors of ATXN expression: Validation of Cytotoxic Assay (AID 588349). Further: potency means the concentration at half of the fitted maximal effect. Summed up: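 Cytotoxicity counter-screen: HEK293 cells exposed to compound titrations, 72 hr, 37 degrees C. Read-out is intracellular ATP (CellTiter Glo luminescence) as a viability measure.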
Assay [8] in a line: qHTS for Inhibitors of ATXN expression: Validation (AID 588378). Further: nearly all actives have a fitted effect of over 75% in size. Further: potency means the concentration at half of the fitted maximal effect. Summed up:
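Luciferase luminescence (Bright-Glo) from an ATXN2-FFLuc HEK293 line after 24 h compound exposure at 37 °C, preceded by a CellTiter-Fluor fluorescence viability read. Serial dilutions of a reference ATXN2 inhibitor and a luciferase inhibitor served as controls.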

For assay [9], the target named is Ubiquitin carboxyl-terminal hydrolase 1 (Homo sapiens) (UniProt O94782). Description: Inhibitors of USP1/UAF1: Pilot qHTS (AID 504865). Further: nearly all actives have a fitted effect of over 35% in size. Further: potency means the concentration at half of the fitted maximal effect. Summed up:
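Deubiquitinase activity followed as kinetic rhodamine fluorescence release from 150 nM Ub-Rho. 1 nM USP1/UAF1 with compound, after 15 min room-temperature preincubation, in HEPES pH 7.8 buffer containing TCEP, EDTA, BSA and Tween-20.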

Assay [10] has as its target Glucocorticoid receptor (Homo sapiens) (UniProt P04150). The assay can be described thus: qHTS assay for small molecule agonists of glucocorticoid receptor signaling (AID 588532; active means well fitted curve in the direction sought with a large enough effect in the signal ratio, with a control signal flat; the % refers to the signal ratio;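 further: 100% = dexamethasone at 0.1 µM and 0% = DMSO only wells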). The settings on record: HeLa MMTV-bla, beta-lactamase ratio, agonist, 18 h; stronger effect = higher value; percent of dexamethasone control, DMSO zero. In a few lines: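 Quantitative HTS using CellSensor MMTV-bla HeLa cells in charcoal/dextran-treated serum; compounds tested up to 92 uM. After 18 h at 37 C, CCF4 dye reported reporter induction.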

Assay [11] shares this target. The assay can be described thus: qHTS assay for small molecule antagonists of glucocorticoid receptor signaling (AID 588533; active means well fitted inhibition curve with a large enough effect in the signal ratio, with a control signal flat, not every such curve was filed as active; the % refers to the signal ratio;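 further: cells stimulated with 2 nM dexamethasone as agonist; on the % scale 0 is the no-effect control and ±100 the full control effect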). In a few lines: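 Antagonist-mode qHTS: compound titrations added to GRE-bla HeLa cells, then dexamethasone 2 nM final; 18 h, 37 C. CCF4 FRET fluorescence normalized to dexamethasone and DMSO; IC50 from Hill fit.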
Assay [12] has as its target DNA dC->dU-editing enzyme APOBEC-3G (Homo sapiens) (UniProt Q9HC16). The assay can be described thus: qHTS for inhibitors of Vif-A3G interactions: Validation (AID 588379). Further: 0% is about no effect. In a few lines: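 Yellow fluorescence (Ex 488, Em 500-530) of Vif-coexpressing HeLa A3G-eYFP cells, scanned by Acumen cytometer, reports blocked A3G degradation. Cells plated at 700/well overnight at 37 deg C before compound addition, then a further overnight compound incubation at 37 deg C.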

Assay [13] deals with Estrogen receptor (Homo sapiens) (UniProt P03372). Description: qHTS assay for small molecule agonists of estrogen receptor alpha signaling (AID 588514; calls by dose curve;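 further: 0% = vehicle only and 100% = reference agonist; nearly all actives have a fitted effect of over 70% in size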). In a few lines:
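Read-out: CCF4 fluorescence from a beta-lactamase reporter in ER-alpha-UAS-bla HEK 293 cells after 18 hrs of compound exposure at 37 C. Normalized to 20 nM 17-beta-estradiol (100%) and DMSO (0%).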

Assay [14] has as its target Bile acid receptor (Homo sapiens) (UniProt Q96RI1). The assay can be described thus: qHTS assay for small molecule antagonists of farnesoid X receptor signaling (AID 588526; calls by dose curve; further: on the % scale 0 is the no-effect control and ±100 the full control effect). In a few lines: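 Beta-lactamase reporter antagonist mode: HEK293T FXR-UAS-bla cells, titrated compound, CDCA stimulation, 16 h 37 C, CCF4 dye 2 h RT. Data normalized to CDCA 50 uM and DMSO; Hill-fit IC50.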

The nature of assay [15]: qHTS assay for small molecule antagonists of peroxisome proliferator-activated receptor delta signaling (AID 588535; active means well fitted inhibition curve with a large enough effect in the signal ratio, with a control signal flat, not every such curve was filed as active; the % refers to the signal ratio;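 on max response: cells co-treated with a PPAR-delta agonist as stimulator during compound exposure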). The following applies: HEK293T PPARd-UAS-bla, beta-lactamase FRET ratio, 18 h; 460 nm channel. In a few lines:
(§1)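 Antagonist-mode qHTS using GeneBLAzer PPAR-delta-UAS-bla HEK293T cells; compound exposure 18 hrs at 37 C over a titration. Ratiometric CCF4 fluorescence at 460/530 nm; concentration-response points fitted to the Hill equation.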

Assay [16] has as its target Peroxisome proliferator-activated receptor delta (Homo sapiens) (UniProt Q03181). Described as above. Summed up:
as §1

In assay [17] the target is Peroxisome proliferator-activated receptor gamma (Homo sapiens) (UniProt P37231). Description: qHTS assay for small molecule agonists of peroxisome proliferator-activated receptor gamma signaling (AID 588536; active means well fitted curve in the direction sought with a large enough effect in the signal ratio, with a control signal flat, not every such curve was filed as active; the % refers to the signal ratio;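 further: 0% = DMSO basal wells and 100% = rosiglitazone at 2 µM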). In a few lines: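 Cells were plated and held 6–6.5 h at 37 C, then compounds were added as a titration series. After a further 16 h, CCF4 dye was loaded for 2 h at room temperature and emission at 460/530 nm recorded.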
Chain of Peroxisome proliferator-activated receptor gamma (Homo sapiens) (P37231 whole entry, looked up): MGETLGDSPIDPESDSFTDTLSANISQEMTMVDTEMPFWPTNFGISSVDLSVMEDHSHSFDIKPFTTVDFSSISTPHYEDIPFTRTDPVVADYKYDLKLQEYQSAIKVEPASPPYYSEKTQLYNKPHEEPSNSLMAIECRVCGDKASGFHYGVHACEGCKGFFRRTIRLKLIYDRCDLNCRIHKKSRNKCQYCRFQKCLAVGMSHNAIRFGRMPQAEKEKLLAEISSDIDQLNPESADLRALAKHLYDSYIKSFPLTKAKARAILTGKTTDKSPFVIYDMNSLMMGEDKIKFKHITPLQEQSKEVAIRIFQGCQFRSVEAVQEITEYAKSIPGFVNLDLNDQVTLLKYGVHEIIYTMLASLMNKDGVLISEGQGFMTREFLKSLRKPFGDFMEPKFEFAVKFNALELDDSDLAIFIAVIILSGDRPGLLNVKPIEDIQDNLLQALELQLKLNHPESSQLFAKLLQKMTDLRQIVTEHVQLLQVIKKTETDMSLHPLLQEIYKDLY

Chain of Glucocorticoid receptor (Homo sapiens) (P04150 whole entry, looked up): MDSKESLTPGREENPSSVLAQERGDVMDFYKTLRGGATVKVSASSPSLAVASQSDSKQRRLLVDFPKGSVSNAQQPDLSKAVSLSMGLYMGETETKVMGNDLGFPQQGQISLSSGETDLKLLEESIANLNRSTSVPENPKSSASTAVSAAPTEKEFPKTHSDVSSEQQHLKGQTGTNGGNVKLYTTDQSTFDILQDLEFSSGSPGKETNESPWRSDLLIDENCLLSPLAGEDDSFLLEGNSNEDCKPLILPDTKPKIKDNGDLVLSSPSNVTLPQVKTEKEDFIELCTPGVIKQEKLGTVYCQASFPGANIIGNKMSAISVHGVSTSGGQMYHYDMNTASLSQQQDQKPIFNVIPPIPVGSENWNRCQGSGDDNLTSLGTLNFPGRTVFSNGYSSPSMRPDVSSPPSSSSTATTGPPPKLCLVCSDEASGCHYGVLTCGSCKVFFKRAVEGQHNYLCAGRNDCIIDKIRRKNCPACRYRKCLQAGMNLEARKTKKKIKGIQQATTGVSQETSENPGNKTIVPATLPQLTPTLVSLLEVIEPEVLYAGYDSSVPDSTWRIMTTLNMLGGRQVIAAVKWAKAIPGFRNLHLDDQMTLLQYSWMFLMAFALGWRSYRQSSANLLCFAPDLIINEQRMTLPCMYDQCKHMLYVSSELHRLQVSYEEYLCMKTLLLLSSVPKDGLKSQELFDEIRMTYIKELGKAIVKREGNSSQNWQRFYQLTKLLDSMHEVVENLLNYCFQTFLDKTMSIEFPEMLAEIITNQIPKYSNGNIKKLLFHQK
Chain of phosphoglycerate mutase (Leishmania major) (Q4Q090 1-553): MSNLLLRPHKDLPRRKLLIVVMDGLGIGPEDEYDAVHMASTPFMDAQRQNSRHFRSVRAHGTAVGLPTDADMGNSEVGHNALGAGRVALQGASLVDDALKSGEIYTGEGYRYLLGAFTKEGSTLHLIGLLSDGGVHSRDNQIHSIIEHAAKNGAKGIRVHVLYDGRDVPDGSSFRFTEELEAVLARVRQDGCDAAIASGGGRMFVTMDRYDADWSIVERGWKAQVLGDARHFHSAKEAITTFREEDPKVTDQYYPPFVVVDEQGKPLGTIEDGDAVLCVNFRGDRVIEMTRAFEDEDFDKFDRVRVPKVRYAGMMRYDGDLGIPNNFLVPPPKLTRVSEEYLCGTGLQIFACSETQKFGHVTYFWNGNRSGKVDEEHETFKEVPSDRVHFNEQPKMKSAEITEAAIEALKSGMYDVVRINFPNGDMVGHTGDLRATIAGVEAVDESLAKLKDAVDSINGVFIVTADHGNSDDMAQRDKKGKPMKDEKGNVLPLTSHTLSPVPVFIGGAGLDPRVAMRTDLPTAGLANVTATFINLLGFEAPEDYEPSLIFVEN
Chain of Ubiquitin carboxyl-terminal hydrolase 1 (Homo sapiens) (O94782 whole entry, looked up): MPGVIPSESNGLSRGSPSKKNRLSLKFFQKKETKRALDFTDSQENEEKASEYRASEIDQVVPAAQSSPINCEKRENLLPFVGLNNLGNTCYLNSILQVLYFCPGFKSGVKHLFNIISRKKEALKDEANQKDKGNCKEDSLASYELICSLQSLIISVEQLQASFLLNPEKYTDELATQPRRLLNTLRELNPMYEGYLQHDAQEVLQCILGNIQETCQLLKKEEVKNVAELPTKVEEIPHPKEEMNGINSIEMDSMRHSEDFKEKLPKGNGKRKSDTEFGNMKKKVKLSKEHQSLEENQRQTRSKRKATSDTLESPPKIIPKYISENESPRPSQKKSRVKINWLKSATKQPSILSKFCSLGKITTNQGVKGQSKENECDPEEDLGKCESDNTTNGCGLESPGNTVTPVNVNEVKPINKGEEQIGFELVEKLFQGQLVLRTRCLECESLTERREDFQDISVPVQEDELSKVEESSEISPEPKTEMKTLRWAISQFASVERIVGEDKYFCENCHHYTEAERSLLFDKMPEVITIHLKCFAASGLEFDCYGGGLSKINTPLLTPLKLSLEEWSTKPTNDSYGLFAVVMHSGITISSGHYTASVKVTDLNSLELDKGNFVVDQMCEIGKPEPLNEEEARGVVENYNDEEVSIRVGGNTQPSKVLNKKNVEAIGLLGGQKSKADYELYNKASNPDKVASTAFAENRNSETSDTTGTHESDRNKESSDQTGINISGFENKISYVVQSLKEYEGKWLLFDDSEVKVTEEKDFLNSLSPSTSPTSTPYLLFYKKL
Chain of Peptidyl-prolyl cis-trans isomerase NIMA-interacting 1 (Homo sapiens) (Q13526 whole entry, looked up): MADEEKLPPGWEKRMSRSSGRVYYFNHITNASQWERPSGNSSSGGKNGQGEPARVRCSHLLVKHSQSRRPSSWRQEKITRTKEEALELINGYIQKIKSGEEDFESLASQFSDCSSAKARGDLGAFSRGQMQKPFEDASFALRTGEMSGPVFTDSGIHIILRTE
Chain of Galactokinase (Homo sapiens) (P51570 whole entry, looked up): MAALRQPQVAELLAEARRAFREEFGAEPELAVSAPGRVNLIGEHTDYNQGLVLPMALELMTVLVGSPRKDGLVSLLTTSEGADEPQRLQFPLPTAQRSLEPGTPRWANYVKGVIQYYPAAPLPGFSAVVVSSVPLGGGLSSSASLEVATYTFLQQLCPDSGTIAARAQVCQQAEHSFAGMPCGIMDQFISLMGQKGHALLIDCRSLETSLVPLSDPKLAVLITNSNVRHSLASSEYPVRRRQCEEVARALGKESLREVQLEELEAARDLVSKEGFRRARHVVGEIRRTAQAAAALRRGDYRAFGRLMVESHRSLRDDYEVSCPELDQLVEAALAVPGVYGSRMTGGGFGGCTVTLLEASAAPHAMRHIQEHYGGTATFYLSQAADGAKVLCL
Chain of Phosphoglycerate kinase, glycosomal (Trypanosoma brucei brucei) (P07378 whole entry, looked up): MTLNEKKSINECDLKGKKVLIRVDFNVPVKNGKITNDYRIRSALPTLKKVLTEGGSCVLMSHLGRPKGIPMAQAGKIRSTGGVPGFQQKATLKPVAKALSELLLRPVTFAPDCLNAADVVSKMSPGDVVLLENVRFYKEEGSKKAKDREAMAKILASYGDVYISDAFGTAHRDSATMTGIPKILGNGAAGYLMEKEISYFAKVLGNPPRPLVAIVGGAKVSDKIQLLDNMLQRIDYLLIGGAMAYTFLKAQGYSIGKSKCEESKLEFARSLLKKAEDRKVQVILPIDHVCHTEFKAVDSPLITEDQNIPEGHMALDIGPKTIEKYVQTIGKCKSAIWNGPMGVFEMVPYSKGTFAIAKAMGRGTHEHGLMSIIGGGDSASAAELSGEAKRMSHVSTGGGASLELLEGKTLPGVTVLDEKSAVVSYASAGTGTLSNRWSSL
Chain of Estrogen receptor (Homo sapiens) (P03372 whole entry, looked up): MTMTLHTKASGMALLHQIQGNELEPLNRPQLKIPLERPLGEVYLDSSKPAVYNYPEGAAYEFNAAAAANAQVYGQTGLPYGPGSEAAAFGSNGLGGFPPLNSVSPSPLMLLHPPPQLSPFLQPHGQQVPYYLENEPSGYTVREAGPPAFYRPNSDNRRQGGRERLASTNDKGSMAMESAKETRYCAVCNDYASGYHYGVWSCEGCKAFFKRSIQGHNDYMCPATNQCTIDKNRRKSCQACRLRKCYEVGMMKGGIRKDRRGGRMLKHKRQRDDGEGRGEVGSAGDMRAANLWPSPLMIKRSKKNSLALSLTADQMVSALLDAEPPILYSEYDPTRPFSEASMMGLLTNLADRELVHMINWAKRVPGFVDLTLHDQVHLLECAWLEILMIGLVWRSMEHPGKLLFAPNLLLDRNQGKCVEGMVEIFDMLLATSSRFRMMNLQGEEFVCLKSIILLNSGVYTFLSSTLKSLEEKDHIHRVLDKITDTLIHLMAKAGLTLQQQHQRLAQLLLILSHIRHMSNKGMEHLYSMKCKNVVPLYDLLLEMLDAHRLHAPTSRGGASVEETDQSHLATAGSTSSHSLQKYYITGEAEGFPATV
Chain of Bile acid receptor (Homo sapiens) (Q96RI1 whole entry, looked up): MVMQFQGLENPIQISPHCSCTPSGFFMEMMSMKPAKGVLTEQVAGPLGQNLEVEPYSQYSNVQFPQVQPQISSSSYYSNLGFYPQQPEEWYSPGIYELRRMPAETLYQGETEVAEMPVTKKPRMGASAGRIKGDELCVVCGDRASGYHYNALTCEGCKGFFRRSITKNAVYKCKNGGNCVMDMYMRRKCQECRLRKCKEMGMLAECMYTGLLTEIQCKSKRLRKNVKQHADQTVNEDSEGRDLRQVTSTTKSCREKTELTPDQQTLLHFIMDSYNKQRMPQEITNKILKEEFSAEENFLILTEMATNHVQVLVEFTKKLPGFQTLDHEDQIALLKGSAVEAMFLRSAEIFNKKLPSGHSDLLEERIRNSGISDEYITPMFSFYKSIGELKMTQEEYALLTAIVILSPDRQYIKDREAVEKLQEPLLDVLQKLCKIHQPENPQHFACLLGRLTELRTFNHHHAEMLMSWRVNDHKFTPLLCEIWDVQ

Turning to `CN1CCN(C2Cc3ccccc3Sc3ccc(Cl)cc32)CC1` (configuration not stated), the result in [1], in [2], in assay [3], in assay [4], in assay [5] and in assay [6] was inactive. In addition, the Potency in [7] is 17.8 µM (active); in [8] it was 12.6 µM (active).

With `O=C1N=C(O)CN1/N=C/c1ccc(-c2ccc([N+](=O)[O-])cc2)o1`, the result in assay [1], in [2], in [3], in assay [4], in assay [5] and in [6] was inactive. For the same compound, the Potency result in assay [9], in [7] and in assay [8] was “inactive” in each case.

In the case of `O=c1cc[nH]c(=O)[nH]1`, the Potency result in [9] is “inactive”.

Take `Cc1c(O)cccc1C(=O)N[C@@H](CSc1ccccc1)[C@H](O)CN1C[C@H]2CCCC[C@H]2C[C@H]1C(=O)NC(C)(C)C`: the Potency result in assay [9] is “inactive”.

Turning to `O=Cc1ccccc1C=O`, the Potency in assay [9] is 50.1 µM (active).

With `CC(C)(C)[C@]1(O)CCN2C[C@H]3c4ccccc4CCc4cccc(c43)[C@@H]2C1`, the compound was called inactive in [1], in [4], in assay [5] and in assay [6]. The Potency result in [9], in assay [7] and in assay [8] was “inactive” each time.

Consider `O=C(O)c1ccccc1-c1ccc(C(F)(F)F)cc1`, for which the Potency result in [9] was “inactive”.

As for `O=S(=O)(O)NC1CCCCC1`, the Potency entry in assay [9] is “inactive”.

With `N[C@@H](CSCCCO)C(=O)O`, the Potency result in assay [9] is “inactive”.

Turning to `Nc1ccc(S(=O)(=O)Nc2ccccc2)cc1`, the Potency entry in assay [9] is “inactive”.

For the compound `O=C(O)c1ccccc1O`, the Potency result in [9] is “inactive”.

Regarding `CC(C)(C)C(=O)C(Oc1ccc(Cl)cc1)n1ccnc1` (configuration not stated), in [9], the Potency entry was “inactive”.

As to `OCC(O)CN1CCN(c2ccccc2)CC1` (configuration not stated), in assay [9], the Potency result is “inactive”.

With `NC(=O)c1ncn([C@@H]2O[C@H](CO)[C@@H](O)[C@H]2O)n1`, the result in assay [3], in assay [4] and in assay [11] was inactive. Moreover, the Potency result in assay [9] and in [7] was “inactive” in each case. Besides, the activation in assay [10] was 1.78% (inactive).

`COC(=O)C1=C(C)NC(C)=C(C(=O)OC)C1c1ccccc1[N+](=O)[O-]`: the call in assay [1], in [2], in assay [3], in assay [4], in assay [5] and in assay [6] was inactive. The outcome in assay [12] was inactive. In [10], the activation is -7.74% (inactive).

Take `CC(C)(C)C(=O)NCCCC(=O)O`: in [9], the Potency result is “inactive”.

As for `Nc1nc2c(ncn2CCC(CO)CO)c(=O)[nH]1`, in [9], the Potency result was “inactive”.

Consider `Oc1cn2c(n1)Nc1ccc(Cl)c(Cl)c1C2`, for which, in assay [9], the Potency entry was “inactive”.

With `O=C(O)[C@@H]1CSCN1`, the Potency result in assay [9] was “inactive”.

As to `CN(C)CCCN1c2ccccc2CCc2ccccc21`, the call in assay [1], in assay [5] and in assay [6] was inactive.

As for `CN(C)CCN(Cc1ccccc1)c1ccccn1`, the Potency result in [9] is “inactive”.

For the compound `CCN(CC)CCSC(=O)C(c1ccccc1)c1ccccc1`, in assay [9], the Potency result is “inactive”.

In the case of `Cc1cc(O)cc2c1O[C@](C)(CCC[C@H](C)CCC[C@H](C)CCCC(C)C)CC2`, the Potency entry in assay [9] was “inactive”.

As to `COc1cc(C)c(Cc2cnc(N)nc2N)cc1OC`, the Potency result in assay [9] was “inactive”.

With `Oc1ccc(C(O)CNCCCCCCNCC(O)c2ccc(O)c(O)c2)cc1O` (configuration not stated), the Potency result in assay [9] was “inactive”.

As to `C[C@]12C[C@H](O)[C@H]3[C@@H](CCC4=CC(=O)CC[C@@]43C)[C@@H]1CC[C@@H]2C(=O)CO`, the result in [1], in [4], in [5], in assay [6], in assay [13] and in assay [14] was inactive. Also, the compound was classed as inactive in [16] and in assay [17]. Moreover, the Potency entry in [9], in assay [7] and in assay [8] was “inactive” each time. Further, the max response in assay [15] was found to be 57.2%.
